Experimental data taken from PubChem BioAssay AID1159580 (chemical genetic matrix, 2015).
The campaign covered roughly 5,500 compounds. About 2,000 (36%) were called active. Another 18% or so got no clear call; they are omitted. Rule as the data show it: active = normalized growth mostly below about 0.91 (no sharp cut-off); inconclusive = no clear call, values can overlap the other calls; inactive = mostly above about 0.92. This is one part of the list.

Experiment: chemical genetic growth profiling, strain panel (AID 1159580);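 also: tested at 20 µM; growth read once vehicle control cultures reached saturation at 30 °C; 1 = growth at the plate median or of vehicle wells; lower values mean less growth of the strain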
Settings: S. cerevisiae deletion strains, growth OD

Measured: normalized growth

CN1CCc2cc3c(cc2[C@H]1C1OC(=O)c2c1ccc1c2OCO1)OCO3 (stereo partly specified)
inactive: locus YAL021C, strain ccr4, stronger effect = lower value 1.01 | locus YAL026C, strain drs2, stronger effect = lower value 0.989 | locus YAL030W, strain snc1, stronger effect = lower value 0.982 | locus YBL061C, strain skt5, stronger effect = lower value 0.982 | locus YBR009C, strain hhf1, stronger effect = lower value 0.989 | locus YBR023C, strain chs3, stronger effect = lower value 0.972 | locus YBR171W, strain sec66, stronger effect = lower value 0.997 | locus YBR231C, strain swc5, stronger effect = lower value 0.993 | locus YBR279W, strain paf1, stronger effect = lower value 0.993 | locus YCL011C, strain gbp2, stronger effect = lower value 0.985 | locus YCL016C, strain dcc1, stronger effect = lower value 0.981 | locus YCL061C, strain MRC1, stronger effect = lower value 0.993 | locus YCL069W, strain vba3, stronger effect = lower value 0.986 | locus YCR088W, strain abp1, stronger effect = lower value 0.98 | locus YDL005C, strain med2, stronger effect = lower value 0.988 | locus YDL040C, strain nat1, stronger effect = lower value 0.99 | locus YDR001C, strain nth1, stronger effect = lower value 0.986 | locus YDR069C, strain doa4, stronger effect = lower value 0.974 | locus YDR137W, strain rgp1, stronger effect = lower value 0.971 | locus YDR159W, strain sac3, stronger effect = lower value 0.976 | locus YDR195W, strain ref2 0.957 | locus YDR297W, strain sur2, stronger effect = lower value 0.987 | locus YDR334W, strain swr1, stronger effect = lower value 0.981 | locus YDR335W, strain msn5, stronger effect = lower value 0.996 | locus YDR392W, strain spt3, stronger effect = lower value 0.905 | locus YEL003W, strain gim4, stronger effect = lower value 0.991 | locus YEL037C, strain rad23, stronger effect = lower value 0.971 | locus YEL061C, strain CIN8 (second series), stronger effect = lower value 0.973 | locus YER015W, strain faa2, stronger effect = lower value 0.982 | locus YER016W, strain bim1, stronger effect = lower value 0.989 | locus YER111C, strain swi4, stronger effect = lower value 0.991 | locus YER155C, strain BEM2 (second series), stronger effect = lower value 0.968 | locus YFR010W, strain ubp6, stronger effect = lower value 0.977 | locus YGL167C, strain pmr1, stronger effect = lower value 0.98 | locus YGL173C, strain kem1, stronger effect = lower value 0.988 | locus YGL227W, strain vid30, stronger effect = lower value 0.976 | locus YGL240W, strain doc1, stronger effect = lower value 0.983 | locus YGL253W, strain hxk2, stronger effect = lower value 0.987 | locus YHR013C, strain ard1, stronger effect = lower value 0.959 | locus YHR027C, strain rpn1, stronger effect = lower value 0.993 | locus YHR030C, strain SLT2, stronger effect = lower value 0.985 | locus YHR079C, strain IRE1, stronger effect = lower value 0.989 | locus YHR142W, strain chs7, stronger effect = lower value 1.01 | locus YJL092W, strain hpr5, stronger effect = lower value 0.991 | locus YJL095W, strain BCK1 (second series), stronger effect = lower value 0.988 | locus YJL095W, strain BCK1, stronger effect = lower value 0.987 | locus YJL115W, strain asf1, stronger effect = lower value 0.983 | locus YJL129C, strain trk1, stronger effect = lower value 0.975 | locus YJL154C, strain vps35, stronger effect = lower value 0.985 | locus YJL164C, strain tpk1, stronger effect = lower value 1.01 | locus YJL166W, strain qcr8, stronger effect = lower value 0.999 | locus YJL187C, strain SWE1, stronger effect = lower value 0.986 | locus YJR066W, strain TOR1, stronger effect = lower value 0.93 | locus YKL160W, strain elf1, stronger effect = lower value 1.01 | locus YKR026C, strain gcn3, stronger effect = lower value 0.979 | locus YKR091W, strain srl3, stronger effect = lower value 0.99 | locus YLL001W, strain dnm1, stronger effect = lower value 0.987 | locus YLL026W, stronger effect = lower value 0.983 | locus YLL041C, strain sdh2, stronger effect = lower value 0.994 | locus YLR027C, strain aat2, stronger effect = lower value 0.976 | locus YLR113W, strain HOG1, stronger effect = lower value 0.987 | locus YLR221C, strain rsa3, stronger effect = lower value 0.989 | locus YLR258W, strain gsy2, stronger effect = lower value 0.988 | locus YLR262C, strain YPT6 (second series), stronger effect = lower value 0.97 | locus YLR320W, strain mms22, stronger effect = lower value 0.993 | locus YLR342W, strain FKS1, stronger effect = lower value 0.983 | locus YLR357W, strain rsc2, stronger effect = lower value 0.997 | locus YLR370C, strain arc18, stronger effect = lower value 0.983 | locus YLR384C, strain iki3, stronger effect = lower value 0.976 | locus YML120C, strain ndi1, stronger effect = lower value 0.981 | locus YMR058W, strain fet3, stronger effect = lower value 0.969 | locus YMR125W, strain sto1, stronger effect = lower value 0.973 | locus YMR129W, stronger effect = lower value 0.995 | locus YMR205C, strain PFK2, stronger effect = lower value 0.98 | locus YMR231W, strain pep5, stronger effect = lower value 0.987 | locus YNL071W, strain lat1, stronger effect = lower value 0.989 | locus YNL183C, strain NPR1, stronger effect = lower value 0.94 | locus YNL209W, strain ssb2, stronger effect = lower value 0.985 | locus YNL248C, strain rpa49, stronger effect = lower value 0.993 | locus YNL322C, strain KRE1 (second series), stronger effect = lower value 0.987 | locus YNR049C, strain mso1, stronger effect = lower value 0.99 | locus YOR001W, strain rrp6, stronger effect = lower value 1.01 | locus YOR070C, strain gyp1, stronger effect = lower value 0.973 | locus YOR080W, strain dia2, stronger effect = lower value 0.994 | locus YOR083W, strain WHI5, stronger effect = lower value 1.01 | locus YOR106W, strain vam3, stronger effect = lower value 0.99 | locus YOR231W, strain MKK1, stronger effect = lower value 0.977 | locus YOR265W, strain rbl2, stronger effect = lower value 0.99 | locus YOR270C, strain vph1, stronger effect = lower value 0.947 | locus YOR290C, strain snf2, stronger effect = lower value 0.974 | locus YPL051W, strain arl3, stronger effect = lower value 1 | locus YPL078C, strain atp4, stronger effect = lower value 1.01 | locus YPL106C, strain sse1, stronger effect = lower value 0.967 | locus YPL240C, strain hsp82, stronger effect = lower value 0.996 | locus YPL256C, strain CLN2, stronger effect = lower value 0.968

Cc1c(C(=O)c2cccc3ccccc23)c2cccc3c2n1[C@H](CN1CCOCC1)CO3
inactive: locus YAL013W, strain DEP1, stronger effect = lower value 0.978 | locus YAL040C, strain CLN3, stronger effect = lower value 1.01 | locus YCL061C, strain MRC1 (second series), stronger effect = lower value 0.986 | locus YDR363W, strain ESC2, stronger effect = lower value 0.973 | locus YER002W, strain NOP16, stronger effect = lower value 0.998 | locus YMR307W, strain GAS1, stronger effect = lower value 1.01 | locus YNL153C, strain GIM3, stronger effect = lower value 0.983 | locus YNL175C, strain NOP13, stronger effect = lower value 0.992 | locus YNL197C, strain WHI3, stronger effect = lower value 0.988 | locus YNL224C, strain SQS1, stronger effect = lower value 1.02 | locus YOR083W, strain WHI5 (second series), stronger effect = lower value 1.02
